# Experimental data from the supplement of paper PMC8728848.
# About 410 targets per protein were measured; listed, in parts, are those with the strongest signals and a random draw of the rest.
# B1: FGFR2-Fc (protein)
# chain: MVNVTDAISSGDDEDDTDGAEDFVSENSNNKRAPYWTNTEKMEKRLHAVPAANTVKFRCPAGGNPMPTMRWLKNGKEFKQEHRIGGYKVRNQHWSLIMESVVPSDKGNYTCVVENEYGSINHTYHLDVVERSPHRPILQAGLPANASTVVGGDVEFVCKVYSDAQPHIQWIKHVEKNGSKYGPDGLPYLKVLKHSGINSSNAEVLALFNVTEADAGEYICKVSNYIGQANQSAWLTVLPKQQAPGREKEITASPDYLETRPLEQKLISEEDLAANDILDYKDDDDKV
# What was measured:
# Assay in all cases: glycan array binding signal (z-score within array); higher = stronger binding
# Settings in all cases: glycan notation: IUPAC condensed, linker removed
# [1] = target: Fuc(a1-2)Gal(b1-4)GlcNAc(b1-2)Man
# Outline: (§1)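 Glycan array data came from 3228 arrays in the Consortium for Functional Glycomics database, and only arrays with an available protein sequence were kept. Glycan names were put into IUPAC-condensed notation, and columns mapping to the same glycan were averaged. The binding signal is a within-array Z-score, averaged across arrays of one protein sequence run at different concentrations or buffers and across linkers. A negative Z-score can be read as non-binding.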
# [2] = target: Fuc(a1-2)Gal(b1-4)GlcNAc(b1-2)Man(a1-3)[Fuc(a1-2)Gal(b1-4)GlcNAc(b1-2)Man(a1-6)]Man(b1-4)GlcNAc(b1-4)GlcNAc
# Outline: as §1
# [3] = target: Fuc(a1-2)[Gal(a1-3)]Gal(b1-4)GlcNAc(b1-3)GalNAc
# Outline: as §1
# [4] = target: Fuc(a1-2)[Gal(a1-3)]Gal(b1-4)GlcNAc(b1-6)GalNAc
# Outline: as §1
# [5] = target: Fuc(a1-2)[GalNAc(a1-3)]Gal(b1-4)GlcNAc(b1-2)Man(a1-3)[Fuc(a1-2)[GalNAc(a1-3)]Gal(b1-4)GlcNAc(b1-2)Man(a1-6)]Man(b1-4)GlcNAc(b1-4)GlcNAc
# Outline: as §1
# [6] = target: Fuc(a1-3)[Gal(b1-4)]GlcNAc(b1-6)[Gal(b1-3)GlcNAc(b1-3)]Gal(b1-4)Glc
# Outline: as §1
# [7] = target: Fuc(a1-3)[Gal(b1-4)]GlcNAc6S
# Outline: as §1
# [8] = target: Gal(a1-3)Gal(b1-3)GlcNAc(b1-6)GalNAc
# Outline: as §1
# [9] = target: Gal(a1-3)[Gal(a1-4)]Gal(b1-4)GlcNAc
# Outline: as §1
# Gal(b1-3)GalNAc = target: Gal(b1-3)GalNAc
# Outline: as §1
# [10] = target: Gal(b1-3)GlcNAc(b1-2)[Gal(b1-3)GlcNAc(b1-6)]Man(a1-6)[Gal(b1-3)GlcNAc(b1-2)Man(a1-3)]Man(b1-4)GlcNAc(b1-4)GlcNAc
# Outline: as §1
# [11] = target: Gal(b1-3)GlcNAc(b1-3)Gal(b1-4)Glc
# Outline: as §1
# [12] = target: Gal(b1-4)GlcNAc(b1-2)Man(a1-3)Man(b1-4)GlcNAc(b1-4)GlcNAc
# Outline: as §1
# [13] = target: Gal(b1-4)GlcNAc(b1-2)Man(a1-3)[GlcNAc(b1-4)][Gal(b1-4)GlcNAc(b1-2)Man(a1-6)]Man(b1-4)GlcNAc(b1-4)GlcNAc
# Outline: as §1
# [14] = target: Gal(b1-4)GlcNAc(b1-3)Gal(b1-4)GlcNAc(b1-3)Gal(b1-4)GlcNAc(b1-3)Gal(b1-4)GlcNAc(b1-2)Man(a1-3)[Gal(b1-4)GlcNAc(b1-3)Gal(b1-4)GlcNAc(b1-3)Gal(b1-4)GlcNAc(b1-3)Gal(b1-4)GlcNAc(b1-2)Man(a1-6)]Man(b1-4)GlcNAc(b1-4)GlcNAc
# Outline: as §1
# [15] = target: Gal(b1-4)GlcNAc(b1-3)Gal(b1-4)GlcNAc(b1-3)[Gal(b1-4)GlcNAc(b1-3)Gal(b1-4)GlcNAc(b1-6)]GalNAc
# Outline: as §1
# [16] = target: Gal3S(b1-4)[Fuc(a1-3)]Glc6S
# Outline: as §1
# [17] = target: GalNAc(b1-3)Gal(a1-6)Gal(b1-4)Glc
# Outline: as §1
# GalNAc3S(b1-4)GlcNAc = target: GalNAc3S(b1-4)GlcNAc
# Outline: as §1
# GlcA(b1-3)GlcNAc = target: GlcA(b1-3)GlcNAc
# Outline: as §1
# [18] = target: GlcNAc(a1-3)Gal(b1-4)GlcNAc
# Outline: as §1
# [19] = target: GlcNAc(a1-4)Gal(b1-4)GlcNAc(b1-3)Gal(b1-4)[Fuc(a1-3)]GlcNAc(b1-3)Gal(b1-4)[Fuc(a1-3)]GlcNAc
# Outline: as §1
# [20] = target: GlcNAc(b1-2)[GlcNAc(b1-4)]Man(a1-3)[GlcNAc(b1-4)][GlcNAc(b1-2)[GlcNAc(b1-6)]Man(a1-6)]Man(b1-4)GlcNAc(b1-4)[Fuc(a1-6)]GlcNAc
# Outline: as §1
# GlcNAc(b1-3)Fuc = target: GlcNAc(b1-3)Fuc
# Outline: as §1
# [21] = target: GlcNAc(b1-3)Gal(b1-3)GalNAc
# Outline: as §1
# [22] = target: GlcNAc(b1-3)Gal(b1-4)GlcNAc(b1-3)Gal(b1-4)GlcNAc(b1-3)GalNAc
# Outline: as §1
# GlcNAc(b1-4)GlcNAc = target: GlcNAc(b1-4)GlcNAc
# Outline: as §1
# [23] = target: GlcNAc6S(b1-3)Gal(b1-4)GlcNAc
# Outline: as §1
# Man(b1-4)GlcNAc = target: Man(b1-4)GlcNAc
# Outline: as §1
# [24] = target: Neu5Ac(a2-3)Gal(b1-3)GalNAc(b1-4)[Neu5Ac(a2-8)Neu5Ac(a2-3)]Gal(b1-4)Glc
# Outline: as §1
# [25] = target: Neu5Ac(a2-3)Gal(b1-3)[Neu5Ac(a2-6)]GlcNAc(b1-3)[Fuc(a1-3)[Gal(b1-4)]GlcNAc(b1-6)]Gal(b1-4)Glc
# Outline: as §1
# [26] = target: Neu5Ac(a2-3)Gal(b1-3)]Neu5Ac(a2-3)Gal(b1-4)]GlcNAc
# Outline: as §1
# [27] = target: Neu5Ac(a2-3)Gal(b1-4)[Fuc(a1-3)]GlcNAc(b1-3)Gal
# Outline: as §1
# [28] = target: Neu5Ac(a2-6)Gal(b1-4)GlcNAc(b1-2)Man(a1-6)[Gal(b1-4)GlcNAc(b1-2)Man(a1-3)]Man(b1-4)GlcNAc(b1-4)GlcNAc
# Outline: as §1
# [29] = target: Neu5Ac(a2-6)Gal(b1-4)GlcNAc(b1-2)Man(a1-6)[Man(a1-3)]Man(b1-4)GlcNAc(b1-4)GlcNAc
# Outline: as §1
# [30] = target: Neu5Ac(a2-6)Gal(b1-4)GlcNAc(b1-3)Gal(b1-4)GlcNAc(b1-3)Gal(b1-4)GlcNAc(b1-2)Man(a1-3)[Neu5Ac(a2-6)Gal(b1-4)GlcNAc(b1-3)Gal(b1-4)GlcNAc(b1-3)Gal(b1-4)GlcNAc(b1-2)Man(a1-6)]GalNAc
# Outline: as §1
# [31] = target: Neu5Ac(a2-8)Neu5Ac(a2-3)Gal(b1-4)Glc
# Outline: as §1
# [32] = target: Neu5Ac(a2-8)Neu5Ac(a2-3)Gal(b1-4)GlcNAc
# Outline: as §1
# [33] = target: Neu5Ac(a2-8)Neu5Ac(a2-8)Neu5Ac(a2-8)Neu5Ac(a2-3)[GalNAc(b1-4)]Gal(b1-4)Glc
# Outline: as §1
binder,measurement,setting,value
B1,glycan array binding signal (z-score),[1],0.252
same,glycan array binding signal (z-score),[2],-0.068
same,glycan array binding signal (z-score),[3],0.523
same,glycan array binding signal (z-score),[4],-0.635
same,glycan array binding signal (z-score),[5],0.034
same,glycan array binding signal (z-score),[6],-0.327
same,glycan array binding signal (z-score),[7],1.73
same,glycan array binding signal (z-score),[8],-0.722
same,glycan array binding signal (z-score),[9],0.989
same,glycan array binding signal (z-score),Gal(b1-3)GalNAc,0.236
same,glycan array binding signal (z-score),[10],0.991
same,glycan array binding signal (z-score),[11],-0.488
same,glycan array binding signal (z-score),[12],-0.054
same,glycan array binding signal (z-score),[13],-0.552
same,glycan array binding signal (z-score),[14],1.4
same,glycan array binding signal (z-score),[15],0.9
same,glycan array binding signal (z-score),[16],1.35
same,glycan array binding signal (z-score),[17],-0.126
same,glycan array binding signal (z-score),GalNAc3S(b1-4)GlcNAc,-0.098
same,glycan array binding signal (z-score),GlcA(b1-3)GlcNAc,-0.356
same,glycan array binding signal (z-score),[18],22.2
same,glycan array binding signal (z-score),[19],1.49
same,glycan array binding signal (z-score),[20],0.045
same,glycan array binding signal (z-score),GlcNAc(b1-3)Fuc,0.448
same,glycan array binding signal (z-score),[21],-0.02
same,glycan array binding signal (z-score),[22],0.549
same,glycan array binding signal (z-score),GlcNAc(b1-4)GlcNAc,-0.264
same,glycan array binding signal (z-score),[23],0.175
same,glycan array binding signal (z-score),Man(b1-4)GlcNAc,0.038
same,glycan array binding signal (z-score),[24],-0.349
same,glycan array binding signal (z-score),[25],0.595
same,glycan array binding signal (z-score),[26],-0.115
same,glycan array binding signal (z-score),[27],1.09
same,glycan array binding signal (z-score),[28],0.258
same,glycan array binding signal (z-score),[29],-0.126
same,glycan array binding signal (z-score),[30],1.17
same,glycan array binding signal (z-score),[31],-0.492
same,glycan array binding signal (z-score),[32],-0.139
same,glycan array binding signal (z-score),[33],0.963
